Test results: PubChem BioAssay

These compounds were tested against E3 ubiquitin-protein ligase XIAP (Homo sapiens) (UniProt P98170) (assay: XIAP binders, primary screen, biophysical, small-molecule microarray, fluorescence 635 nm (AID 1181;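 note: score merges 667 nm emission and signal to noise over triplicate slides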)). Settings: small-molecule microarray binding, higher = more signal.
E3 ubiquitin-protein ligase XIAP (Homo sapiens), sequence (P98170 whole entry, looked up): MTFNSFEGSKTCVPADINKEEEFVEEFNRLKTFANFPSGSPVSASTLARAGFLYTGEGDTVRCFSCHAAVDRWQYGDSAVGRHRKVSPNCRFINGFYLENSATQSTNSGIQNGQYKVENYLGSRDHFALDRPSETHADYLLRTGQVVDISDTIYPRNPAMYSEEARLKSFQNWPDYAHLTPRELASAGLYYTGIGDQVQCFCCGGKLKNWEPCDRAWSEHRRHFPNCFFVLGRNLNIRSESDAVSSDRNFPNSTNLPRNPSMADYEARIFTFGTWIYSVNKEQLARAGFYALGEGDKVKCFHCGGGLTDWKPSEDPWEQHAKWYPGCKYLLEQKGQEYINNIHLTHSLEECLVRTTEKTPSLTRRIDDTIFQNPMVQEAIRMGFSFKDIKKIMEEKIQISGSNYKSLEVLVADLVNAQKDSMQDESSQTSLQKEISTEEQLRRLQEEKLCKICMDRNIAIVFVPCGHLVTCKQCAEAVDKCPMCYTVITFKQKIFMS

Compound | composite z-score
COCCOC(=O)N1C(=O)[C@@]2(c3cc(C#CCNC(N)=O)ccc31)[C@H](C(=O)N1CCc3cc(OC)c(OC)cc3C1)[C@H]1C(=O)O[C@H](c3ccccc3)[C@H](c3ccccc3)N1[C@@H]2c1ccc(OCCO)cc1 | 0.122
CCOC(=O)C1=CC[C@@H](c2ccccc2)N(S(=O)(=O)c2ccc(C)cc2)[C@H]1C(=O)OCC | -0.052
O=C(CS)NCCCCCCNC(=O)[C@@H]1C[C@@H]2C(=O)N3CCC[C@H]3C(=O)N2[C@@H]1c1ccc(O)cc1 | 0.0153
CCOC(=O)C1=CCC(c2ccc([N+](=O)[O-])cc2)N(S(=O)(=O)c2ccc(C)cc2)C1 (stereo unspecified) | -0.0513
COCCOC(=O)N1C(=O)[C@@]2(c3cc(C#CCNC(N)=O)ccc31)[C@H](c1ccc(O)cc1)N1[C@H](c3ccccc3)[C@H](c3ccccc3)OC(=O)[C@H]1[C@@H]2C(=O)Nc1nc2ccccc2s1 | -0.115
O=c1cccc(CCc2ccccc2)o1 | 0.273
O=C1N(CCS(=O)(=O)c2ccccc2)Cc2ccccc2[C@H]2OC(c3ccc(OCCCO)cc3)=N[C@@]12CCS(=O)(=O)c1ccccc1 | -0.15
CN(C)C(=O)[C@@]1(CCC(=O)OC(C)(C)C)N=C(c2ccc(OCCCO)cc2)O[C@H]1c1ccccc1 | -0.168
O=C1C2C=CC(C(O)c3ccc(-c4ccccc4)s3)N(n3cnnc3)C2C(=O)N1Cc1ccccc1 (stereo unspecified) | 0.296
CC(C)C(O)C1C=CC2C(=O)N(c3ccccc3)C(=O)C2N1Nc1ccc(C#N)cc1 (stereo unspecified) | 0.0073
COC(=O)c1ccc(C(O)C2C=CC3C(=O)N(C)C(=O)C3N2NC(=O)OC(C)(C)C)o1 (stereo unspecified) | 1.42
